According to PubChem BioAssay AID1566 (Sanford-Burnham Center for Chemical Genomics, 2009):
Where “and” joins values, the source holds several entries; their conditions need not be identical. Equal entries are not always repeated. In all, about 290,000 compounds went through this assay and about 1,800 (0.62%) were called active. Rule as the data show it: active = inhibition above about 50%; inactive = the rest. What follows is part of a selection rich in actives, with near analogues and random picks from the rest.

Experiment: inhibition of NOD2-driven NF-kB reporter – cell-based, luminescence, uHTS, HEK293 (AID 1566)
Conditions: HEK293 NOD2/NF-kB luciferase reporter, at 4 µM, stronger effect = higher value
For `Cc1cc(-c2nnc(SCC(=O)c3ccc(Cl)cc3)o2)no1`, the inhibition was 1.2% (inactive).
In the case of `c1ccc(CCNc2ncnc3ccccc23)cc1`, the inhibition is reported as 28.7% (inactive).
In the case of `Cc1nc(N2CCN(c3ccccn3)CC2)c2c(C)c(C(=O)Nc3ccc(Cl)cc3)sc2n1`, the inhibition is reported as 15.9% (inactive).
In the case of `CCc1noc(C)c1C(=O)OCC(=O)NC(=O)c1ccccc1`, the inhibition is reported as 2.8% (inactive).
In the case of `CCc1nc(SCC(=O)N2CCCc3ccccc32)c2oc3ccccc3c2n1`, the inhibition is reported as 37% (inactive).
In the case of `CCc1nnc(NC(=O)CCC(=O)N2CCN(Cc3ccc(Cl)cc3)CC2)s1`, the inhibition is reported as 5.9% (inactive).
With `CCN(CC)C(=O)C1CCCN(Cc2ccccc2)C1` (configuration not stated) the inhibition was -6.7% (inactive).
For `Cc1cc2cc(CNC(=S)Nc3ccc(OC(F)F)cc3)ccc2[nH]1`, the inhibition was 4.6% (inactive).
In the case of `CC1CCc2sc3ncnc(N4CCN(C)CC4)c3c2C1` (configuration not stated), the inhibition is reported as 12.6% (inactive).
In the case of `CC(NCCS(=O)(=O)c1ccc(Cl)cc1)c1cccc(Cl)c1` (configuration not stated), the inhibition is reported as 54.1% (active).
For `Clc1ccc(/C=C/c2nc(Cl)c(-c3ccc(Cl)cc3)c(Cl)n2)cc1`, the inhibition was 15.1% (inactive).
For `O=[N+]([O-])c1cccc(-c2cc(C(F)(F)F)n3nc(-c4ccccc4)cc3n2)c1`, the inhibition was 26.1% (inactive).
With `CC1(C)Cc2ccccc2C2=C(C(=O)N3CCCCCC3)C(=O)C(=O)N21` the inhibition was 16.7% (inactive).
In the case of `Cc1occc1-c1nnc(SCC(=O)NCC2CCCO2)n1C` (configuration not stated), the inhibition is reported as 8.4% (inactive).
With `COc1ccc(-n2ncc3c(N4CCCCC4)ncnc32)cc1` the inhibition was 67.7% (active).
With `O=C(NC1=C(Nc2ccc(Cl)cc2)C(=O)c2ccccc2C1=O)c1ccccc1` the inhibition was 24.3% (inactive).
In the case of `COc1ccc(Oc2nc3c(c(=O)n(C)c(=O)n3C)n2C)cc1`, the inhibition is reported as 26.2% (inactive).
For `CCOC(=O)C(=CNc1ccc(NC2=NCC(C)S2)cc1)C(=O)OCC` (configuration not stated), the inhibition was 55.5% (active).
For `CCN(CC)c1ccc(/C=N/NC(=O)C(O)(c2ccccc2)c2ccccc2)o1`, the inhibition was 3.6% (inactive).
In the case of `CCCCCCCC(=O)NC(Nc1ccc(S(N)(=O)=O)cc1)C(Cl)(Cl)Cl` (configuration not stated), the inhibition is reported as 22.9% (inactive).
In the case of `N#C/C(=C(/O)COC(=O)c1ccccc1O)c1nc2ccccc2s1`, the inhibition is reported as 52.7% (active).
For `CC(C)(C)c1ccc(-n2ncc3c2CCCC3NC(=O)CCN2CCCC2=O)cc1` (configuration not stated), the inhibition was 57.1% (active).
With `CCN1CCN(Cc2ccc(NC(=O)c3ccc(C)c(NC(=O)c4cccc5[nH]ccc45)c3)cc2C(F)(F)F)CC1` the inhibition was -20.7% (inactive).
In the case of `Cc1ccc(NC(=O)C2=NNC(=O)CC2)cc1F`, the inhibition is reported as -17.2% (inactive).
For `CN1C(=O)C2(C(C#N)=C(N)N(c3cc(Cl)cc(Cl)c3)C3=C2C(=O)CCC3)c2ccccc21` (configuration not stated), the inhibition was 53% (active).
With `c1ccc2c(c1)nc(-c1ccncc1)n2CCNc1nc(CN2CCCCC2)cs1` the inhibition was 18.5% (inactive).
With `CCN1C(=C2C(=O)c3ccccc3C2=O)C=Cc2ccccc21` the inhibition was 2.2% (inactive).
For `CC(C)(C)CC(=O)Nc1ccccc1N1CCN(c2ccccc2)CC1`, the inhibition was -19.6% (inactive).
With `Fc1ccc(NC(=S)Nc2cc(Cl)ccc2Cl)cc1` the inhibition was -16.8% (inactive).
In the case of `COc1ccc([N+](=O)[O-])c(S(=O)(=O)c2ccc(Cl)cc2)n1`, the inhibition is reported as 60.3% (active).
For `Cc1ccc(S(=O)(=O)Nc2ccccc2C(N)=O)cc1`, the inhibition was 0.2% (inactive).
For `CCN1CCN(c2ncnc3sc(C)c(-c4ccccc4)c23)CC1`, the inhibition was 35.6% (inactive).
For `O=C(O)c1cc(-c2ccc(N3CCOCC3)cc2)nn1-c1ccccc1Cl`, the inhibition was 3.2% (inactive).
With `CCS(=O)(=O)N1CCN(c2ncnc3sc(C)c(C)c23)CC1` the inhibition was 18% (inactive).
In the case of `CCOC(=O)c1cnc2nc(C)[nH]n2c1=O`, the inhibition is reported as -11% (inactive).
For `CCOC(=O)CSc1nc2sc3c(c2c(=O)[nH]1)CCCC3`, the inhibition was 8.9% (inactive).
In the case of `Cc1ccc(CSC2=NCCN2C(=O)c2ccc(S(=O)(=O)N(C)C)cc2)cc1`, the inhibition is reported as -5% (inactive).
In the case of `CCOc1ccccc1C(=O)OCC(=O)NCCNC(=O)COC(=O)c1ccccc1OCC`, the inhibition is reported as -4.3% (inactive).
With `CN(Cc1cn[nH]c1-c1ccc2c(c1)OCO2)C1CCOCC1` the inhibition was 10.5% (inactive).
In the case of `Fc1ccc2c(Cl)c(-c3nnc(-c4cccs4)o3)sc2c1`, the inhibition is reported as -112% (inactive).
For `Cc1nn(-c2ccc(C(=O)O)cc2)c(C)c1Cl`, the inhibition was 11.5% (inactive).
With `COCc1cc(C)nc(SCC(=O)Nc2ccc(N3CCOCC3)cc2)c1C#N` the inhibition was 5% (inactive).
With `O=C(NC1=C(Nc2ccc(F)cc2)C(=O)c2ccccc2C1=O)c1ccc(Cl)cc1` the inhibition was -10.9% (inactive).
For `CCC(C(=O)NC1CCCC1)N(C(=O)Cn1nnc(-c2ccc(C)o2)n1)c1cccc(O)c1` (configuration not stated), the inhibition was 8.2% (inactive).
With `COc1ccc(Oc2nnc(-c3ccc(C)cc3)c3ccccc23)cc1` the inhibition was 14.9% (inactive).
With `O=c1[nH]c(SCc2ccccc2F)nc2ccccc12` the inhibition was 8.9% (inactive).
With `COc1ccc(/C=C/C(=O)Nc2ccccc2C(F)(F)F)cc1` the inhibition was -25.4% (inactive).
With `CSc1ncc(Cl)c(C(=O)Nc2c(C)cccc2C)n1` the inhibition was -5.2% (inactive).
With `CC(=O)N/C(=C\c1ccc2c(c1)OCO2)C(=O)NC(C(=O)O)c1ccccc1` (configuration not stated) the inhibition was 19.8% (inactive).
For `CCOC(=O)Cc1nnc2c(Nc3ccc(C)cc3)nc3nonc3n12`, the inhibition was -2.9% (inactive).
For `O=C(COC(=O)C12CC3CC(CC(C3)C1)C2)Nc1nccs1`, the inhibition was 33.4% (inactive).
In the case of `O=C(NCCc1ccccc1)C1CCCN(c2ncnc3c2nc2n3CCCCC2)C1` (configuration not stated), the inhibition is reported as 18.5% (inactive).
In the case of `O=C(NC1CCCc2c1cnn2-c1ccccc1F)c1ccccn1` (configuration not stated), the inhibition is reported as -49.8% (inactive).
With `Cc1cc(C(=O)CN2C(=O)c3ccccc3S2(=O)=O)c(C)n1-c1ccccc1` the inhibition was 64.2% (active).
With `COc1cc(NC(=O)c2cccs2)c(C(=O)OCC(=O)c2cc(C)n(-c3ccc(F)cc3)c2C)cc1OC` the inhibition was 9.1% (inactive).
In the case of `Cc1ccc(-c2cc3c(N=O)c4ccccc4c-3n[nH]2)cc1`, the inhibition is reported as 70.7% (active).
With `Cc1cc(NC(=O)CN(C)S(=O)(=O)c2cccc(Cl)c2)no1` the inhibition was 0.9% (inactive).
For `Cc1cccc(-n2ncc3c2CCCC3NC(=O)C2CCOCC2)c1C` (configuration not stated), the inhibition was 41.8% (inactive).
For `CC(=O)Nc1cccc(-n2nnc(SCC(=O)Nc3ccccc3)n2)c1`, the inhibition was 0.6% (inactive).
In the case of `Nc1c(NCc2ccccc2F)c(=O)[nH]c(=O)n1Cc1ccccc1`, the inhibition is reported as -4.5% (inactive).
In the case of `Cc1cccc(NC(=O)C(Cc2ccccc2)n2cccc2)c1` (configuration not stated), the inhibition is reported as 9.8% (inactive).
In the case of `COc1ccc(NC(=O)CS(=O)(=O)c2cn(CC(=O)N3CCCC3)c3ccccc23)c(OC)c1`, the inhibition is reported as -10.2% (inactive).
For `CC(C)CNC(=O)CSc1nc2scc(-c3ccccc3)c2c(=O)[nH]1`, the inhibition was 37.7% (inactive).
In the case of `COc1ccc(/C=C2\CCC/C(=C\c3ccc(OC)c(OC)c3OC)C2=O)c(OC)c1OC`, the inhibition is reported as -10.3% (inactive).
In the case of `Cc1ccccc1N=C1NC(=O)/C(=C/c2cccn2-c2cccc(C(=O)O)c2)S1`, the inhibition is reported as 10.7% (inactive).
In the case of `COc1ccc(NC(=O)CSc2ccc(-c3sc(C)nc3C)nn2)cc1OC`, the inhibition is reported as 5.8% (inactive).
With `CCCn1ncc(CN2CCC(Oc3ccc(C(=O)N4CCCC4)cc3)CC2)c1C` the inhibition was -37.8% (inactive).
With `COCc1cc(C)nc(Nc2ccccc2OC)c1C#N` the inhibition was 3% (inactive).
In the case of `CCOC(=O)C1=C(c2ccccc2)O/C(=C(/C(=O)OC)C(F)(F)F)S1`, the inhibition is reported as 5.4% (inactive).
For `CCCCCN1C=CC(=C2C(=O)c3ccccc3C2=O)C=C1`, the inhibition was 73.5% (active).
In the case of `CN(Cc1ccccc1)c1ncnc2ccc(Br)cc12`, the inhibition is reported as 20.7% (inactive).
With `Cc1cccc(NS(=O)(=O)c2ccc(C(=O)NCCCN3CCOCC3)cc2)c1C` the inhibition was 14.9% (inactive).
For `Cc1c(CCC(=O)O)c(=O)oc2c(C)c(OCc3cc4c(cc3Cl)OCO4)ccc12`, the inhibition was 35% (inactive).
With `COc1cc(/C=N\n2cnnc2)ccc1OCC(=O)Nc1ccc(C)cc1` the inhibition was 12.5% (inactive).
In the case of `OCCN(CCO)CC(O)COc1ccc(Br)cc1` (configuration not stated), the inhibition is reported as 19% (inactive) and 15.4% (inactive).
In the case of `COc1ccc(CC(=O)Nc2cccnc2)cc1`, the inhibition is reported as -3% (inactive).
With `CCOC(=O)CNC(=S)N(CCCN1CCN(C)CC1)Cc1cccs1` the inhibition was -1.4% (inactive).
In the case of `Cc1cnn(-c2cc(N/N=C/c3ccc(F)cc3)ncn2)c1`, the inhibition is reported as -26.9% (inactive).
With `CC(C)(C)NS(=O)(=O)CC12CCC(CC1=O)C2(C)C` (configuration not stated) the inhibition was 50.9% (active).
With `O=C(Oc1ccccc1C(=O)Nc1ccccc1)c1ccc(Br)c([N+](=O)[O-])c1` the inhibition was -12.7% (inactive).
With `Cc1ccc2c(c1)sc(-c1ccc(N(C)C)cc1)[n+]2C` the inhibition was 51% (active).
In the case of `Cc1n(Cc2ccccc2)c2ccccc2[n+]1Cc1ccccc1`, the inhibition is reported as 22% (inactive).
In the case of `O=C(NC1=C(NC2CCS(=O)(=O)C2)C(=O)c2ccccc2C1=O)c1ccccc1` (configuration not stated), the inhibition is reported as 73.2% (active).
For `Cc1cc(C(=O)COC(=O)c2ccc[nH]c2=O)c(C)n1-c1ccc(F)cc1`, the inhibition was -12.8% (inactive).
In the case of `CCOc1cc(/C=C2\SC(=O)N(CC(=O)Nc3ccccc3F)C2=O)cc([N+](=O)[O-])c1O`, the inhibition is reported as 55.8% (active).
In the case of `Cc1no[n+]([O-])c1COc1ccc(/C=N/n2nnnc2N)cc1`, the inhibition is reported as -31% (inactive).
For `Cc1ccc2nc(C)c(CN3CCN(c4ccc([N+](=O)[O-])cc4Cl)CC3)n2c1`, the inhibition was 52.7% (active).
In the case of `Cc1ccc(SCCN2CCN(CC(C)C)CCC2=O)cc1`, the inhibition is reported as -18.4% (inactive).
With `CCOC(=O)Cc1ccc(NC(=O)c2ccccc2Br)cc1` the inhibition was -12.2% (inactive).
For `CC[n+]1c(C)sc2cc(C)ccc21`, the inhibition was 5.7% (inactive).
For `Cc1ccc2c(C)c(C(=O)Nc3c(C)n(C)n(-c4ccccc4)c3=O)oc2c1C`, the inhibition was 22.4% (inactive).
In the case of `N#Cc1c(NCCN)nc(-c2ccccc2)c2c1CCCC2`, the inhibition is reported as 10.4% (inactive).
For `Cc1ccccc1-n1c(C)cc(/C=N/Nc2ccc([N+](=O)[O-])cn2)c1C`, the inhibition was -29.9% (inactive).
For `CN(C)N1C(N)=C(C#N)C(c2ccc(F)cc2)C2=C1CC(C)(C)CC2=O` (configuration not stated), the inhibition was -11.2% (inactive).
With `Cc1ccc(CCNC(=O)c2cc(-c3ccncc3)nc3ccc(S(=O)(=O)N4CCOCC4)cc23)cc1` the inhibition was -13.8% (inactive).
With `C=C(C)COc1ccc2c(C)c(CC(=O)N3C[C@H]4C[C@@H](C3)c3cccc(=O)n3C4)c(=O)oc2c1` the inhibition was 5% (inactive).
For `CCn1cc(CNC(=O)c2ccc3nc(Cc4ccccc4F)oc3c2)cn1`, the inhibition was 24.7% (inactive).
